About 2,000 (36%) of roughly 5,500 compounds were called active. Roughly 18% stayed inconclusive and do not appear here. No stated cut-off is given here; in the data, active means normalized growth mostly below about 0.91 (no sharp cut-off); inconclusive means no clear call, values can overlap the other calls; inactive means mostly above about 0.92. Some of the results follow.
Test: chemical genetic growth profiling, strain panel (AID 1159580);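 further: tested at 20 µM; growth read once vehicle control cultures reached saturation at 30 °C; 1 = growth at the plate median or of vehicle wells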
Settings: growth OD

Measured: normalized growth

C=C1C2CCC3(C)C(c4ccoc4)OC(=O)CC13OC1CC(OC(C)=O)C(C)(C)C(CC(=O)OC)C12C (configuration not stated)
inactive: S. cerevisiae deletion strains, locus YAL021C, strain ccr4, stronger effect = lower value 1.02 | S. cerevisiae deletion strains, locus YAL026C, strain drs2, stronger effect = lower value 1.01 | S. cerevisiae deletion strains, locus YAL030W, strain snc1, stronger effect = lower value 1 | S. cerevisiae deletion strains, locus YBL061C, strain skt5, stronger effect = lower value 0.993 | S. cerevisiae deletion strains, locus YBR009C, strain hhf1, stronger effect = lower value 1 | S. cerevisiae deletion strains, locus YBR021W, strain FUR4, stronger effect = lower value 1 | S. cerevisiae deletion strains, locus YBR023C, strain chs3, stronger effect = lower value 1 | S. cerevisiae deletion strains, locus YBR171W, strain sec66, stronger effect = lower value 1.01 | S. cerevisiae deletion strains, locus YBR229C, strain ROT2, stronger effect = lower value 1 | S. cerevisiae deletion strains, locus YBR231C, strain swc5, stronger effect = lower value 1.02 | S. cerevisiae deletion strains, locus YBR279W, strain paf1, stronger effect = lower value 1.01 | S. cerevisiae deletion strains, locus YCL011C, strain gbp2, stronger effect = lower value 1 | S. cerevisiae deletion strains, locus YCL016C, strain dcc1, stronger effect = lower value 1 | S. cerevisiae deletion strains, locus YCL029C, strain bik1, stronger effect = lower value 0.995 | S. cerevisiae deletion strains, locus YCL061C, strain MRC1, stronger effect = lower value 1.01 | S. cerevisiae deletion strains, locus YCL069W, strain vba3, stronger effect = lower value 1 | S. cerevisiae deletion strains, locus YCR088W, strain abp1, stronger effect = lower value 1.01 | S. cerevisiae deletion strains, locus YDL005C, strain med2, stronger effect = lower value 0.985 | S. cerevisiae deletion strains, locus YDL035C, strain GPR1, stronger effect = lower value 0.993 | S. cerevisiae deletion strains, locus YDL040C, strain nat1, stronger effect = lower value 1.01 | S. cerevisiae deletion strains, locus YDL074C, strain BRE1, stronger effect = lower value 1.02 | S. cerevisiae deletion strains, locus YDL101C, strain DUN1, stronger effect = lower value 1 | S. cerevisiae deletion strains, locus YDL185W, strain tfp1, stronger effect = lower value 0.999 | S. cerevisiae deletion strains, locus YDL192W, strain arf1, stronger effect = lower value 0.985 | S. cerevisiae deletion strains, locus YDR001C, strain nth1, stronger effect = lower value 1.01 | S. cerevisiae deletion strains, locus YDR069C, strain doa4, stronger effect = lower value 1.01 | S. cerevisiae deletion strains, locus YDR101C, strain arx1, stronger effect = lower value 1.05 | S. cerevisiae deletion strains, locus YDR137W, strain rgp1, stronger effect = lower value 0.899 | S. cerevisiae deletion strains, locus YDR159W, strain sac3, stronger effect = lower value 1.03 | S. cerevisiae deletion strains, locus YDR162C, strain NBP2, stronger effect = lower value 0.991 | S. cerevisiae deletion strains, locus YDR195W, strain ref2 1 | S. cerevisiae deletion strains, locus YDR297W, strain sur2, stronger effect = lower value 1.02 | S. cerevisiae deletion strains, locus YDR318W, strain mcm21, stronger effect = lower value 0.992 | S. cerevisiae deletion strains, locus YDR334W, strain swr1, stronger effect = lower value 1.03 | S. cerevisiae deletion strains, locus YDR335W, strain msn5, stronger effect = lower value 1 | S. cerevisiae deletion strains, locus YDR388W, stronger effect = lower value 1 | S. cerevisiae deletion strains, locus YDR392W, strain spt3, stronger effect = lower value 1.01 | S. cerevisiae deletion strains, locus YDR502C, strain sam2, stronger effect = lower value 0.994 | S. cerevisiae deletion strains, locus YEL003W, strain gim4, stronger effect = lower value 1.01 | S. cerevisiae deletion strains, locus YEL037C, strain rad23, stronger effect = lower value 1.02 | S. cerevisiae deletion strains, locus YEL061C, strain CIN8 (second series), stronger effect = lower value 1.01 | S. cerevisiae deletion strains, locus YEL061C, strain CIN8, stronger effect = lower value 1 | S. cerevisiae deletion strains, locus YER015W, strain faa2, stronger effect = lower value 1.01 | S. cerevisiae deletion strains, locus YER016W, strain bim1, stronger effect = lower value 1.01 | S. cerevisiae deletion strains, locus YER110C, stronger effect = lower value 0.99 | S. cerevisiae deletion strains, locus YER111C, strain swi4, stronger effect = lower value 0.988 | S. cerevisiae deletion strains, locus YER155C, strain BEM2 (second series), stronger effect = lower value 1.02 | S. cerevisiae deletion strains, locus YER155C, strain BEM2, stronger effect = lower value 1.01 | S. cerevisiae deletion strains, locus YER167W, strain BCK2, stronger effect = lower value 1.01 | S. cerevisiae deletion strains, locus YFR010W, strain ubp6, stronger effect = lower value 1.01 | S. cerevisiae deletion strains, locus YGL078C, strain dbp3, stronger effect = lower value 1.01 | S. cerevisiae deletion strains, locus YGL086W, strain mad1, stronger effect = lower value 0.998 | S. cerevisiae deletion strains, locus YGL167C, strain pmr1, stronger effect = lower value 1.01 | S. cerevisiae deletion strains, locus YGL173C, strain kem1, stronger effect = lower value 0.998 | S. cerevisiae deletion strains, locus YGL227W, strain vid30, stronger effect = lower value 1 | S. cerevisiae deletion strains, locus YGL240W, strain doc1, stronger effect = lower value 0.991 | S. cerevisiae deletion strains, locus YGL248W, strain PDE1, stronger effect = lower value 0.993 | S. cerevisiae deletion strains, locus YGL253W, strain hxk2, stronger effect = lower value 0.981 | S. cerevisiae deletion strains, locus YGR135W, strain pre9, stronger effect = lower value 0.983 | S. cerevisiae deletion strains, locus YGR252W, strain gcn5, stronger effect = lower value 0.923 | S. cerevisiae deletion strains, locus YHR013C, strain ard1, stronger effect = lower value 1.01 | S. cerevisiae deletion strains, locus YHR027C, strain rpn1, stronger effect = lower value 1.02 | S. cerevisiae deletion strains, locus YHR030C, strain SLT2, stronger effect = lower value 1.01 | S. cerevisiae deletion strains, locus YHR079C, strain IRE1 (second series), stronger effect = lower value 1 | S. cerevisiae deletion strains, locus YHR094C, strain hxt1, stronger effect = lower value 0.999 | S. cerevisiae deletion strains, locus YHR129C, strain ARP1, stronger effect = lower value 1.01 | S. cerevisiae deletion strains, locus YHR142W, strain chs7, stronger effect = lower value 0.99 | S. cerevisiae deletion strains, locus YHR200W, strain rpn10, stronger effect = lower value 1 | S. cerevisiae deletion strains, locus YIL066C, strain RNR3, stronger effect = lower value 1.01 | S. cerevisiae deletion strains, locus YIL073C, strain SPO22, stronger effect = lower value 0.973 | S. cerevisiae deletion strains, locus YIL125W, strain kgd1, stronger effect = lower value 0.998 | S. cerevisiae deletion strains, locus YIR030C, strain dcg1, stronger effect = lower value 0.998 | S. cerevisiae deletion strains, locus YJL092W, strain hpr5, stronger effect = lower value 1.02 | S. cerevisiae deletion strains, locus YJL095W, strain BCK1 (second series), stronger effect = lower value 1.02 | S. cerevisiae deletion strains, locus YJL095W, strain BCK1, stronger effect = lower value 1.01 | S. cerevisiae deletion strains, locus YJL115W, strain asf1, stronger effect = lower value 1.01 | S. cerevisiae deletion strains, locus YJL129C, strain trk1, stronger effect = lower value 0.969 | S. cerevisiae deletion strains, locus YJL134W, strain LCB3, stronger effect = lower value 1.01 | S. cerevisiae deletion strains, locus YJL154C, strain vps35, stronger effect = lower value 1.03 | S. cerevisiae deletion strains, locus YJL164C, strain tpk1, stronger effect = lower value 0.997 | S. cerevisiae deletion strains, locus YJL166W, strain qcr8, stronger effect = lower value 1.02 | S. cerevisiae deletion strains, locus YJL168C, strain set2, stronger effect = lower value 0.998 | S. cerevisiae deletion strains, locus YJL187C, strain SWE1 (second series), stronger effect = lower value 1 | S. cerevisiae deletion strains, locus YJR043C, strain POL32, stronger effect = lower value 1.02 | S. cerevisiae deletion strains, locus YKL160W, strain elf1, stronger effect = lower value 1.01 | S. cerevisiae deletion strains, locus YKR001C, strain vps1, stronger effect = lower value 1.02 | S. cerevisiae deletion strains, locus YKR026C, strain gcn3, stronger effect = lower value 1 | S. cerevisiae deletion strains, locus YKR091W, strain srl3, stronger effect = lower value 1 | S. cerevisiae deletion strains, locus YLL001W, strain dnm1, stronger effect = lower value 1.01 | S. cerevisiae deletion strains, locus YLL026W, stronger effect = lower value 1 | S. cerevisiae deletion strains, locus YLL041C, strain sdh2, stronger effect = lower value 1 | S. cerevisiae deletion strains, locus YLR027C, strain aat2, stronger effect = lower value 0.991 | S. cerevisiae deletion strains, locus YLR039C, strain RIC1, stronger effect = lower value 0.988 | S. cerevisiae deletion strains, locus YLR058C, strain SHM2, stronger effect = lower value 1 | S. cerevisiae deletion strains, locus YLR102C, strain apc9, stronger effect = lower value 1.01 | S. cerevisiae deletion strains, locus YLR221C, strain rsa3, stronger effect = lower value 0.995 | S. cerevisiae deletion strains, locus YLR258W, strain gsy2, stronger effect = lower value 0.994 | S. cerevisiae deletion strains, locus YLR262C, strain YPT6 (second series), stronger effect = lower value 0.972 | S. cerevisiae deletion strains, locus YLR262C, strain YPT6, stronger effect = lower value 0.933 | S. cerevisiae deletion strains, locus YLR268W, strain sec22, stronger effect = lower value 0.984 | S. cerevisiae deletion strains, locus YLR320W, strain mms22, stronger effect = lower value 1.01 | S. cerevisiae deletion strains, locus YLR342W, strain FKS1, stronger effect = lower value 0.992 | S. cerevisiae deletion strains, locus YLR357W, strain rsc2, stronger effect = lower value 1.02 | S. cerevisiae deletion strains, locus YLR370C, strain arc18, stronger effect = lower value 0.998 | S. cerevisiae deletion strains, locus YLR371W, strain rom2, stronger effect = lower value 1.01 | S. cerevisiae deletion strains, locus YLR384C, strain iki3, stronger effect = lower value 1.01 | S. cerevisiae deletion strains, locus YLR418C, strain cdc73, stronger effect = lower value 0.983 | S. cerevisiae deletion strains, locus YML016C, strain PPZ1, stronger effect = lower value 1.03 | S. cerevisiae deletion strains, locus YML032C, strain rad52, stronger effect = lower value 0.999 | S. cerevisiae deletion strains, locus YML120C, strain ndi1, stronger effect = lower value 1.01 | S. cerevisiae deletion strains, locus YML124C, strain tub3, stronger effect = lower value 0.993 | S. cerevisiae deletion strains, locus YMR058W, strain fet3, stronger effect = lower value 1.02 | S. cerevisiae deletion strains, locus YMR078C, strain ctf18, stronger effect = lower value 0.988 | S. cerevisiae deletion strains, locus YMR125W, strain sto1, stronger effect = lower value 1.01 | S. cerevisiae deletion strains, locus YMR129W, stronger effect = lower value 1 | S. cerevisiae deletion strains, locus YMR205C, strain PFK2, stronger effect = lower value 0.97 | S. cerevisiae deletion strains, locus YMR223W, strain ubp8, stronger effect = lower value 0.991 | S. cerevisiae deletion strains, locus YMR231W, strain pep5, stronger effect = lower value 1 | S. cerevisiae deletion strains, locus YMR307W, strain GAS1, stronger effect = lower value 1.03 | S. cerevisiae deletion strains, locus YNL067W, strain RPL9B, stronger effect = lower value 0.998 | S. cerevisiae deletion strains, locus YNL071W, strain lat1, stronger effect = lower value 1.01 | S. cerevisiae deletion strains, locus YNL153C, strain GIM3, stronger effect = lower value 1.02 | S. cerevisiae deletion strains, locus YNL209W, strain ssb2, stronger effect = lower value 1.02 | S. cerevisiae deletion strains, locus YNL233W, strain BNI4, stronger effect = lower value 1 | S. cerevisiae deletion strains, locus YNL248C, strain rpa49, stronger effect = lower value 1.02 | S. cerevisiae deletion strains, locus YNL250W, strain rad50, stronger effect = lower value 0.982 | S. cerevisiae deletion strains, locus YNL271C, strain bni1, stronger effect = lower value 1 | S. cerevisiae deletion strains, locus YNL298W, strain CLA4, stronger effect = lower value 0.997 | S. cerevisiae deletion strains, locus YNL307C, strain MCK1, stronger effect = lower value 0.999 | S. cerevisiae deletion strains, locus YNL322C, strain KRE1 (second series), stronger effect = lower value 1.02 | S. cerevisiae deletion strains, locus YNR049C, strain mso1, stronger effect = lower value 1.02 | S. cerevisiae deletion strains, locus YNR052C, strain pop2, stronger effect = lower value 1.01 | S. cerevisiae deletion strains, locus YOL006C, strain TOP1, stronger effect = lower value 0.984 | S. cerevisiae deletion strains, locus YOL012C, strain htz1 1.69 | S. cerevisiae deletion strains, locus YOL147C, strain pex11, stronger effect = lower value 0.999 | S. cerevisiae deletion strains, locus YOR001W, strain rrp6, stronger effect = lower value 1.03 | S. cerevisiae deletion strains, locus YOR061W, strain CKA2, stronger effect = lower value 1.01 | S. cerevisiae deletion strains, locus YOR069W, strain VPS5, stronger effect = lower value 1.01 | S. cerevisiae deletion strains, locus YOR070C, strain gyp1, stronger effect = lower value 1.02 | S. cerevisiae deletion strains, locus YOR080W, strain dia2, stronger effect = lower value 1.01 | S. cerevisiae deletion strains, locus YOR083W, strain WHI5, stronger effect = lower value 1 | S. cerevisiae deletion strains, locus YOR106W, strain vam3, stronger effect = lower value 0.999 | S. cerevisiae deletion strains, locus YOR136W, strain idh2, stronger effect = lower value 0.989 | S. cerevisiae deletion strains, locus YOR144C, strain elg1, stronger effect = lower value 1 | S. cerevisiae deletion strains, locus YOR184W, strain ser1, stronger effect = lower value 1 | S. cerevisiae deletion strains, locus YOR265W, strain rbl2, stronger effect = lower value 1.01 | S. cerevisiae deletion strains, locus YOR270C, strain vph1, stronger effect = lower value 0.951 | S. cerevisiae deletion strains, locus YOR290C, strain snf2, stronger effect = lower value 0.996 | S. cerevisiae deletion strains, locus YOR316C, strain cot1, stronger effect = lower value 1.01 | S. cerevisiae deletion strains, locus YPL051W, strain arl3, stronger effect = lower value 1.01 | S. cerevisiae deletion strains, locus YPL078C, strain atp4, stronger effect = lower value 1 | S. cerevisiae deletion strains, locus YPL106C, strain sse1, stronger effect = lower value 0.989 | S. cerevisiae deletion strains, locus YPL240C, strain hsp82, stronger effect = lower value 1.02 | S. cerevisiae deletion strains, locus YPR119W, strain clb2, stronger effect = lower value 0.998 | S. cerevisiae deletion strains, locus YPR141C, strain kar3, stronger effect = lower value 1.01 | S. cerevisiae deletion strains, locus YPR163C, strain tif3, stronger effect = lower value 0.991 | S. cerevisiae deletion strains, locus YPR167C, strain met16, stronger effect = lower value 1 | S. cerevisiae deletion strains, strain wtn01, stronger effect = lower value 0.983 | S. cerevisiae strains, strain wild type, stronger effect = lower value 1.01
active: S. cerevisiae deletion strains, locus YKL068W, stronger effect = lower value 1.17 [resistant] | S. cerevisiae deletion strains, locus YKL085W, strain MDH1 (second series), stronger effect = lower value 1.08 [resistant] | S. cerevisiae deletion strains, locus YKL085W, strain MDH1, stronger effect = lower value 1.08 [resistant]

Source: PubChem BioAssay AID1159580 (chemical genetic matrix, 2015)
